Values joined by “and” are separate entries in the source; they are usually repeats but may differ in a detail not shown here. Equal entries are not always repeated.
System: Plasmodium falciparum
Experiment: GSK_TCMDC: Inhibition of Plasmodium falciparum 3D7 in whole red blood cells, using parasite LDH activity as an index of growth. Test compounds present at 2uM
Type: functional

First: C/C=C1/CN2CC[C@H]1C[C@H]2[C@H](O)c1ccnc2ccc(OC)cc12
Second: CC[C@H]1CN2CC[C@@H]1C[C@H]2[C@H](O)c1cc[n+]([O-])c2ccc(OC)cc12
The Inhibition of the first is higher: 99% for the first, 95% for the second.

`N#Cc1c(Cl)cccc1Oc1ccc(S(=O)(=O)N2CCC(CN3CCC(c4c[nH]c5ccccc45)CC3)CC2)cc1` and `O=C(Nc1ccc(Cl)c(Cl)c1)N1CCC(CN2CCC(c3c[nH]c4ccccc34)CC2)CC1` are the same in Inhibition: 100% for the first, 100% for the second.

Compared with `COc1ccccc1CNCC(O)c1cc(C(F)(F)F)ccc1C(F)(F)F` (stereo not drawn), `Oc1ccccc1CNCC(O)c1cc(C(F)(F)F)cc(C(F)(F)F)c1` (stereo not drawn) is lower in Inhibition: 100% for the first, 99% for the second.

Compared with `CCN1CC=C(c2c[nH]c3ccccc23)CC1`, `O=C1c2ccccc2CCC1CCN1CC=C(c2c[nH]c3ccccc23)CC1` (stereo not drawn) is higher in Inhibition: 84% for the first, 89% for the second.

Going from `O=C(NC1CCC(CN2CCC(c3c[nH]c4ccccc34)CC2)CC1)c1csc(-c2cccc(Cl)c2Cl)n1` (stereo not drawn) to `O=C(CSc1ccc(Cl)cc1)NC1CCC(CN2CCC(c3c[nH]c4ccccc34)CC2)CC1` (stereo not drawn), the Inhibition falls from 99% to 95%.

`Cl.c1ccc2c(NCCCCCCCCCNc3c4ccccc4nc4ccccc34)c3ccccc3nc2c1` and `Cl.c1ccc2c(NCCCCCCNc3c4c(nc5ccccc35)CCCC4)c3c(nc2c1)CCCC3` are the same in Inhibition: 100% for the first, 100% for the second.

`C=C[C@H]1CN2CC[C@H]1C[C@H]2[C@H](O)c1cc(/C=C/c2ccc(F)cc2)nc2ccc(OC)cc12.Cl` and `CC[C@H]1CN2CC[C@H]1C[C@H]2[C@H](O)c1cc(/C=C/c2ccc(F)cc2)nc2ccc(OC)cc12.Cl` are the same in Inhibition: 99% for the first, 99% for the second.

`COc1cc(C=CC(=O)NC2CCC(CN3CCC(c4c[nH]c5ccccc45)CC3)CC2)cc(OC)c1` (stereo not drawn) and `O=C(/C=C/c1cc([N+](=O)[O-])ccc1Cl)NC1CCC(CN2CCC(c3c[nH]c4ccccc34)CC2)CC1` (stereo not drawn) are the same in Inhibition: 100% for the first, 100% for the second.

Going from `CC(C)CN1CCC(N(C)c2cc(NC(=O)c3cccc(F)c3)ccn2)CC1.O=C(O)C(F)(F)F` to `COCCNCc1cccc(-c2ccccc2CN(C(=O)Nc2ccccc2)C2CCN(Cc3ccccc3)CC2)c1.O=C(O)C(F)(F)F`, the Inhibition falls from 97% to 96%.

Going from `COc1c(F)cc(CC(C)NCC(O)c2cccc(Cl)c2)cc1F.Cl` (stereo not drawn) to `Cc1ccc(CC(C)NCC(O)c2cccc(C(F)(F)F)c2)c(C)c1.Cl` (stereo not drawn), the Inhibition rises from 93% to 99%.

Compared with `CC(=O)C1(c2ccccc2)CCN(CCC2(c3ccc(Cl)c(Cl)c3)CN(C(=O)C3CCCCC3)CCO2)CC1` (stereo not drawn), `O=C(O)/C=C\C(=O)O.OC1(c2ccc(Cl)c(C(F)(F)F)c2)CCN(CCOC2c3ccccc3CSc3ccc(Cl)cc32)CC1` (stereo not drawn) is lower in Inhibition: 100% for the first, 95% for the second.

First: Cc1ccc(CC(C)NCC(O)c2cccc(C#N)c2)cc1 (stereo not drawn)
Second: C[C@H](Cc1ccc(OCCCCCCOc2ccccc2)cc1)NC[C@H](O)c1cccc(Cl)c1.Cl
The Inhibition of the first is higher: 94% for the first, 93% for the second.

`COc1ccc(CCNCc2ccc3nc(N)c(C)cc3c2)cc1.Cl` and `COc1ccc2nc(-c3ccc(F)cc3)cc([C@@H](O)[C@@H]3C[C@@H]4CCN3CC4C=NO)c2c1` (stereo partly drawn) are the same in Inhibition: 100% for the first, 100% for the second.

Compared with `CCN1CCC2(c3cccc(OC)c3)Cc3nc4ccccc4c(-c4ccccc4)c3CC2C1` (stereo not drawn), `CC[C@H]1CN2CC[C@@H]1C[C@H]2[C@H](O)c1cc(N2CCC(O)(c3ccccc3)CC2)nc2ccc(OC)cc12` is higher in Inhibition: 99% for the first, 100% for the second.

Compared with `O=C(/C=C/c1ccc(Cl)c(Cl)c1)NC1CCC(CN2CCC(c3c[nH]c4ccc(O)cc34)CC2)CC1` (stereo not drawn), `COc1cc(NC(=O)c2nn(CCCN3CCC4(CC3)C(=O)NCN4c3ccccc3)cc2-c2ccc(Cl)c(Cl)c2)cc(OC)c1OC` is lower in Inhibition: 100% for the first, 97% for the second.

Compared with `CC[C@H]1CN2CC[C@@H]1C[C@H]2[C@H](O)c1cc(N2CCSCC2)nc2ccc(OC)cc12`, `C=C[C@H]1CN2CC[C@H]1C[C@H]2[C@H](O)c1ccnc2ccccc12` [CINCHONIDINE] is higher in Inhibition: 99% for the first, 100% for the second.

Going from `CCCCCCCN1C2CCC1CC(CCOc1ccnc3ccc(OC)cc13)C2` (stereo not drawn) to `CN1CCC(N(C)c2nccc(N3CCN(Cc4cncn4Cc4ccccc4)CC3)n2)CC1`, the Inhibition rises from 98% to 100%.

Going from `CCOC(C(=O)OCC1CCCN1C)(c1ccccc1)c1ccccc1` (stereo not drawn) to `Cc1cc(-c2ncc[nH]2)ccc1-c1ccc(C(=O)N2CCc3cc4c(cc32)C2(CCN(C)CC2)CO4)cc1.Cl`, the Inhibition rises from 97% to 100%.

`COc1cccc(/C=C/C(=O)NC2CCC(CN3CCC(c4c[nH]c5ccccc45)CC3)CC2)c1` (stereo not drawn) was tested, and the Inhibition was 100% and 94%.
For `O=C(/C=C/c1ccc(Cl)cc1)NC1CCC(CN2CCC(c3c[nH]c4ccccc34)CC2)CC1` (stereo not drawn), the Inhibition was 99% and 100%.

From ChEMBL document CHEMBL1157539, “Thousands of chemical starting points for antimalarial lead identification” (Nature, 2010)
